The target in the test is T1, Methionyl-tRNA synthetase, putative (Leishmania donovani (strain BPK282A1)) (UniProt E9BF75).
T1 sequence (whole entry): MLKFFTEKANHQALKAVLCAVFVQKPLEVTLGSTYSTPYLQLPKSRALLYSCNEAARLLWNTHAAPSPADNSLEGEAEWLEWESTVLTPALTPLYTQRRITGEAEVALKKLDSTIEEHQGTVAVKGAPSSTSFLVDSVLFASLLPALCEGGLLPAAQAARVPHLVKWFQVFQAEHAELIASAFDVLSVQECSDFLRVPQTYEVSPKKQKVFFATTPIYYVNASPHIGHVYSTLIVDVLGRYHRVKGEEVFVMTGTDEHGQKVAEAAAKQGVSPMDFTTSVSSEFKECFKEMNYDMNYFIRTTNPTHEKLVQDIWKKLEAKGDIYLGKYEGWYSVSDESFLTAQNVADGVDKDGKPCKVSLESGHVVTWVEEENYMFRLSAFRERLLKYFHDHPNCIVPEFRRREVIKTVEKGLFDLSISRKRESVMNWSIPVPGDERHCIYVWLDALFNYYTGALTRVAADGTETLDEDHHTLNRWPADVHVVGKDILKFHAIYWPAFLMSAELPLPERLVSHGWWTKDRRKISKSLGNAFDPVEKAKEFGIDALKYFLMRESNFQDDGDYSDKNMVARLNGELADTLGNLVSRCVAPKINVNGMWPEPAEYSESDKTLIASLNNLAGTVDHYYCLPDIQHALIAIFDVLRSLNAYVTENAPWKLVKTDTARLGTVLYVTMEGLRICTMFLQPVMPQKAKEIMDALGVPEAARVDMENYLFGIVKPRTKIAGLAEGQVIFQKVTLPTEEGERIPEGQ
Description: Leishmania donovani Methionine tRNA synthetase (LdMetRS):v7. Dose response assay. The class given is functional. Set-up: conc 80 nM, time 150 minutes.

For three compounds, PXC50 results are on record in ChEMBL document CHEMBL3988442, “University of Dundee, Small-Polar-MMV Screening Library” (2021).

With `Cn1ncc2c(NCCO)nc(Nc3ccc(F)c(F)c3)nc21`, the PXC50 reads like this: (BOTTOM 1.675324724, HILLSLOPE 0.887004354, MAX_EFFECT 86.8852459, TOP 97.31963994) 5.01; (BOTTOM 3.874295481, HILLSLOPE 1.000014766, MAX_EFFECT 87.03703704, TOP 93.55609097) 5.08; (BOTTOM 3.975924252, HILLSLOPE 0.806965021, MAX_EFFECT 84.10596026, TOP 99.5157675) 4.91; (BOTTOM 7.489204203, HILLSLOPE 1.122010423, MAX_EFFECT 83.60655738, TOP 90.20006383) 4.96; (BOTTOM -1.215365939, HILLSLOPE 0.665929937, MAX_EFFECT 87.19646799, TOP 108.6182019) 4.92.

Consider `CCc1ccc(-c2cc(C(F)(F)F)nc(N3CCC(N)CC3)n2)cc1`, for which the PXC50 turned out to be 4.56 (BOTTOM 0.706388919, HILLSLOPE 2.15610203, MAX_EFFECT 103.8387716, TOP 100.0); 4.35 (BOTTOM 1.827311561, HILLSLOPE 2.684909792, MAX_EFFECT 98.40510367, TOP 100.0); 4.34 (BOTTOM 4.066049008, HILLSLOPE 2.434171465, MAX_EFFECT 89.60138648, TOP 100.0); 4.46 (BOTTOM 4.927859372, HILLSLOPE 1.513560957, MAX_EFFECT 87.5, TOP 100.0); 4.19 (BOTTOM -3.243969643, HILLSLOPE 5.145586142, MAX_EFFECT 85.90604027, TOP 95.73252463).

Consider `CC(C)C[C@H](N)COc1cccc(F)c1Oc1ccc(Cl)cc1`, for which the PXC50 runs as follows: (BOTTOM 2.189725924, HILLSLOPE 1.340429131, MAX_EFFECT 78.50287908, TOP 100.0) 4.39; (BOTTOM 6.665693755, HILLSLOPE 1.000390525, MAX_EFFECT 63.08724832, TOP 89.83359252) 4.34; (BOTTOM 8.555350196, HILLSLOPE 1.300138335, MAX_EFFECT 82.32235702, TOP 100.0) 4.4; (BOTTOM 9.084234051, HILLSLOPE 1.282962904, MAX_EFFECT 79.16666667, TOP 100.0) 4.36; (BOTTOM -2.40342641, HILLSLOPE 1.582156808, MAX_EFFECT 66.8261563, TOP 100.0) 4.18.
